Inconclusive results are not listed. Calls of active or inactive are those of the source. Unless noted, calls follow the shape of the dose curve; as a rule, active = well fitted curve in the direction sought with a large enough effect; inconclusive = small, poorly fitted or top-dose-only effect, or another doubt; inactive = no such curve, though single readings can be large; an effect the other way counts as inactive or inconclusive.

Assay [1] addresses Estrogen receptor (Homo sapiens) (UniProt P03372). Description: qHTS assay for small molecule antagonists of estrogen receptor alpha signaling (AID 588513; active = well fitted curve in the direction sought with a large enough effect in the signal ratio, with a control signal flat, not every such curve was filed as active; the % refers to the signal ratio; also: % is scaled to controls: 0 for no effect and ±100 for the full control effect). As to conditions: ER-alpha-UAS-bla HEK293, beta-lactamase ratio, antagonist mode; series mostly up to 76.9 µM. A digest of the protocol: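 ER-alpha-UAS-bla GripTite HEK 293 cells in medium with 2% charcoal/dextran-treated FBS were preincubated 4 h at 37 C, dosed with compound (1:2 titration), stimulated with 0.5nM 17-beta-estradiol for 18 h, then read by CCF4 beta-lactamase fluorescence.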

For assay [2] the target is unchanged. Description: qHTS assay for small molecule agonists of estrogen receptor alpha signaling (AID 588514; calls by dose curve;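 also: 0% = vehicle only and 100% = reference agonist; nearly all actives have a fitted effect of over 70% in size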). As to conditions: ER-alpha-UAS-bla HEK293, beta-lactamase ratio, 18 h; series mostly up to 76.8 µM. Put shortly:
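ER-alpha-UAS-bla GripTite HEK293 cells, 5000/well in 2% charcoal/dextran-stripped FBS medium, treated with compound titrations 18 h at 37 C. CCF4 beta-lactamase read by fluorescence after 2 h RT; normalised to 20 nM 17-beta-estradiol (100%) and DMSO (0%), Hill fit for EC50 and efficacy.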
(In qHTS, concentration-response curves come from the screen itself.)

For assay [3], the target named is Glucocorticoid receptor (Homo sapiens) (UniProt P04150). The assay can be described thus: qHTS assay for small molecule agonists of glucocorticoid receptor signaling (AID 588532; active = well fitted curve in the direction sought with a large enough effect in the signal ratio, with a control signal flat; the % refers to the signal ratio;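 also: 100% = dexamethasone at 0.1 µM and 0% = DMSO only wells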). As to conditions: HeLa MMTV-bla, beta-lactamase ratio, agonist, 18 h; stronger effect = higher value; percent of dexamethasone control, DMSO zero. Put shortly: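 Cells were plated and rested 3-5 h at 37 C, compounds were added in titration and incubated 18 h, then CCF4 substrate was loaded for 2 h at RT before reading blue/green fluorescence. EC50 came from Hill-equation fitting.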
Sequence of Glucocorticoid receptor (Homo sapiens) (P04150 whole entry, looked up): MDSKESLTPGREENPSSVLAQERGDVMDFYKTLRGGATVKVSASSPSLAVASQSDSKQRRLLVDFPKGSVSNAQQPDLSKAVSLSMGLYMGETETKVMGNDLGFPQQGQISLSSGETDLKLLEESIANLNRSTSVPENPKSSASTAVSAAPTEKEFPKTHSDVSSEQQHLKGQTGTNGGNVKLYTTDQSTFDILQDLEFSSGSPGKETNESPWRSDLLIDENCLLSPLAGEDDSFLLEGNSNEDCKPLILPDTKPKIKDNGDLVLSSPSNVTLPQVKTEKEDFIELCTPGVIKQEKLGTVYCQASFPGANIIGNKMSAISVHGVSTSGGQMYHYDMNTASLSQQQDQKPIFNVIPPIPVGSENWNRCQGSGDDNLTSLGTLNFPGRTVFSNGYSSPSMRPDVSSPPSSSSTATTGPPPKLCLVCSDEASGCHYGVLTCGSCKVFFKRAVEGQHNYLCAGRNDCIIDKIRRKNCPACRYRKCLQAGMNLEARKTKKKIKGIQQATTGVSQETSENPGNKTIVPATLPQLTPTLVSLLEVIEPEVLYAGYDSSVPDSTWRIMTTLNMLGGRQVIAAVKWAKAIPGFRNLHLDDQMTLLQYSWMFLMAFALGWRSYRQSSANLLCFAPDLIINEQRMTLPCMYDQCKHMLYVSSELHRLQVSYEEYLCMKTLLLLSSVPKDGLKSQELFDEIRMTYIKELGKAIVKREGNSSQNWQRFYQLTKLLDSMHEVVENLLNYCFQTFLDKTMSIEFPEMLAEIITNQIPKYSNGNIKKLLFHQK

Assay [4] can be described thus: qHTS assay for small molecule antagonists of peroxisome proliferator-activated receptor delta signaling (AID 588535; active = well fitted inhibition curve with a large enough effect in the signal ratio, with a control signal flat, not every such curve was filed as active; the % refers to the signal ratio;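 as to max response: cells co-treated with a PPAR-delta agonist as stimulator during compound exposure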). As to conditions: HEK293T PPARd-UAS-bla, beta-lactamase FRET ratio, 18 h; 460 nm channel. A digest of the protocol: (§1)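 Antagonist-mode beta-lactamase reporter (GeneBLAzer PPAR-delta-UAS-bla) in HEK293T cells, 2% charcoal/dextran FBS, 4000 cells/well. Compound titrations, 18 h at 37 C; CCF4 ratio read, IC50 and efficacy from Hill fits.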

Assay [5] deals with Peroxisome proliferator-activated receptor delta (Homo sapiens) (UniProt Q03181). The assay is described as above. The conditions noted are these: HEK293T PPARd-UAS-bla, beta-lactamase FRET ratio, 18 h; series mostly up to 76.7 µM. Put shortly: as §1
Sequence of Peroxisome proliferator-activated receptor delta (Homo sapiens) (Q03181 whole entry, looked up): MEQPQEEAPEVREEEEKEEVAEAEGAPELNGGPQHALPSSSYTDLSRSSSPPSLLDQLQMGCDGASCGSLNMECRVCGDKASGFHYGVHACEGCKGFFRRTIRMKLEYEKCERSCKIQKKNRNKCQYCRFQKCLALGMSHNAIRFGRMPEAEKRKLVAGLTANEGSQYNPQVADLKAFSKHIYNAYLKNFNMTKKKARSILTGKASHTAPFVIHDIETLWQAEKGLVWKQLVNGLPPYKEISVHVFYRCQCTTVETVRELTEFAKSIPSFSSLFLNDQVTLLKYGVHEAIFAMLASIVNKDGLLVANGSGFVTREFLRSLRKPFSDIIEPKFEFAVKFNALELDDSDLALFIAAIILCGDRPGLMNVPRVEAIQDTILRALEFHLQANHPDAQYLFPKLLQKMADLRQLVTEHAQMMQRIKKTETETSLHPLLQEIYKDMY
A short description of assay [6]: qHTS assay for small molecule agonists of retinoid X receptor alpha signaling (AID 588544). As to conditions: HEK293T RXRa-UAS-bla, beta-lactamase reporter, 18 h; 530 nm emission.
For assay [7], the target named is Thyroid hormone receptor beta (Homo sapiens) (UniProt P10828). The assay can be described thus: qHTS assay for small molecule agonists of thyroid hormone receptor beta signaling (AID 588545; calls by dose curve). As to conditions: TR-UAS-bla GripTite HEK 293, beta-lactamase ratio, agonist mode, 18 h; series mostly up to 76.7 µM. Put shortly: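 Agonist activity was read as beta-lactamase CCF4 fluorescence (405 ex, 460/530 em), scaled between DMSO (0%) and 10 nM T3 (100%), then Hill-fitted for EC50 and efficacy. HEK 293 TR-UAS-bla cells in 2% charcoal/dextran FBS medium were exposed 18 h at 37 C.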
Sequence of Thyroid hormone receptor beta (Homo sapiens) (P10828 whole entry, looked up): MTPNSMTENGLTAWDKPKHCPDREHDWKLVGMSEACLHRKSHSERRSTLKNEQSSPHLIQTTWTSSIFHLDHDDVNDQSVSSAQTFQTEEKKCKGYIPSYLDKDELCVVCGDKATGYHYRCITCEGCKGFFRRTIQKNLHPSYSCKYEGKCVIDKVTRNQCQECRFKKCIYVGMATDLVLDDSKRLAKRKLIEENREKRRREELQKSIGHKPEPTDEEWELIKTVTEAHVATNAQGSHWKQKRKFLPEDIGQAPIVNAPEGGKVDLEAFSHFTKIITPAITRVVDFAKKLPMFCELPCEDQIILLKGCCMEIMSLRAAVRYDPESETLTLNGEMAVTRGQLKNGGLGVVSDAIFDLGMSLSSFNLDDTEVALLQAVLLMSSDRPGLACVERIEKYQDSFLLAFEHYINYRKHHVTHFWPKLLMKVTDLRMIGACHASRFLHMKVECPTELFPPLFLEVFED

Assay [8] is described as follows: qHTS assay for small molecule antagonists of retinoid X receptor alpha signaling (AID 588546; active = well fitted inhibition curve with a large enough effect in the signal ratio, with a control signal flat, not every such curve was filed as active; the % refers to the signal ratio;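 also: cells stimulated with 9-cis-retinoic acid as agonist; % is scaled to controls: 0 for no effect and ±100 for the full control effect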). The conditions noted are these: HEK293T RXRa-UAS-bla, beta-lactamase ratio, antagonist mode; measured here: W530 green channel, cytotoxicity proxy. A digest of the protocol: (§2)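 Beta-lactamase reporter inhibition, read as CCF4 fluorescence ratio (ex 405, em 460/530 nm) after 2 h at RT. HEK293T UAS-bla cells, 2500/well, were stimulated with 9-cis-RA at 500 or 100 nM final alongside test compound for 18 h at 37 C.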

In assay [9] the target is Retinoic acid receptor RXR-alpha (Homo sapiens) (UniProt P19793). The description is as above. The conditions noted are these: HEK293T RXRa-UAS-bla, beta-lactamase ratio, antagonist mode. A digest of the protocol:
as §2

The target of assay [10] is Thyroid hormone receptor beta (Homo sapiens) (UniProt P10828). Description: qHTS assay for small molecule antagonists of thyroid hormone receptor beta signaling (AID 588547; active = well fitted inhibition curve with a large enough effect in the signal ratio, with a control signal flat, not every such curve was filed as active; the % refers to the signal ratio;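 also: cells stimulated with 0.4 nM T3 agonist during compound exposure; % is scaled to controls: 0 for no effect and ±100 for the full control effect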). The conditions noted are these: TR-UAS-bla HEK293, beta-lactamase ratio, antagonist mode, 18 h. Put shortly: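 TR-UAS-bla GripTite HEK293 cells in 2% charcoal/dextran FBS medium; compounds 0.59 nM to 92 uM with T3 at 0.4nM final, 18 h at 37 C. Beta-lactamase read by CCF4 fluorescence (460/530 nm); Hill fits gave IC50 and efficacy.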

The nature of assay [11]: qHTS assay for small molecule activators of the p53 signaling pathway (AID 651743; active = well fitted activation curve with a large enough effect in the signal ratio, not every such curve was filed as active; the % refers to the signal ratio; also: % of control where 0% means no effect). As to conditions: HCT-116 p53RE-bla, beta-lactamase FRET ratio, 16 h; activation: stronger effect = higher value. Put shortly:
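p53RE-bla HCT-116 cells carrying a beta-lactamase reporter under p53 response elements were exposed to compounds for 16 hours at 37 C. Reporter activity read as fluorescence after 2 hours at room temperature with LiveBLAzer B/G FRET substrate.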

The nature of assay [12]: qHTS assay for environmental chemicals that activate the Aryl hydrocarbon Receptor (AhR) signaling pathway (AID 651777). Also: % of control where 0% means no effect; nearly all actives have a fitted effect of over 15% in size. The conditions noted are these: 1A2-DRE human hepatoma cells, luciferase, 24 h; activation: stronger effect = higher value. Put shortly:
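Human hepatoma 1A2-DRE cells, stably carrying a dioxin response element and CYP1A2 promoter driving luciferase, were exposed to compounds for 24 hr at 37 C and 5% CO2. Luciferase signal was then read after 30 min One-Glo at room temperature.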

Assay [13] concerns the target Peroxisome proliferator-activated receptor alpha (Homo sapiens) (UniProt Q07869). Description: qHTS assay for small molecule agonists of the peroxisome proliferator-activated receptor alpha (PPARalpha) signaling pathway (AID 651778). Also: % of control where 0% means no effect. As to conditions: PathHunter PPARalpha complementation, chemiluminescence, 6 h; max response: stronger effect = higher value. A digest of the protocol:
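Enzyme-fragment complementation assay in which ligand-bound PPARalpha translocates and forms an active enzyme that generates chemiluminescence. Cells were plated overnight, exposed to compound for 6 hr at 37 C, and then given detection reagent for 60 min at room temperature.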

A short description of assay [14]: qHTS assay for small molecule agonists of the antioxidant response element (ARE) signaling pathway measured by Nrf2-dependant transcriptional activity (AID 720636; active = well fitted curve in the direction sought with a large enough effect in the repeat runs; an effect the other way counts as inactive or inconclusive; also: % of control where 0% means no effect). The conditions noted are these: ARE-luc HepG2, Nrf2 luciferase reporter, 16 h; series mostly up to 92.4 µM. Put shortly:
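ARE-luc HepG2 cells carrying an Nrf2-responsive luciferase reporter were plated in medium with 1% dialyzed FBS, left 6 hr at 37 C to attach, then exposed to compound for 16 hr. Luciferase luminescence was read after ONE-Glo addition.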

Assay [15] is described as follows: qHTS assay for small molecule agonists of the antioxidant response element (ARE) signaling pathway measured by Nrf2-dependant transcriptional activity - cell viability counter screen (AID 720653; active = well fitted curve in the direction sought with a large enough effect in the repeat runs; an effect the other way counts as inactive or inconclusive; also: % is scaled to controls: 0 for no effect and ±100 for the full control effect). As to conditions: ARE-bla HepG2 viability, CellTiter-Glo ATP luminescence, 16 h; max response: stronger effect = lower value. Put shortly: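 ARE-bla HepG2 cells treated with compounds for 16 h at 37C; this counter screen measures viability as intracellular ATP by CellTiter-Glo luminescence after 30 min at room temperature.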

Assay [16] in a line: qHTS assay for cell viability of HEK293 cells (AID 743288). Also: % is scaled to controls: 0 for no effect and ±100 for the full control effect; nearly all actives have a fitted effect of over 50% in size. The conditions noted are these: ATP luminescence (CellTiter-Glo), 18 h; max response: stronger effect = lower value. A digest of the protocol: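 Parental HEK293 cells were seeded at 2,000 cells/well, rested at least 5 h at 37 C, then exposed to compounds in DMSO for 18 h at 37 C. Viability was read as ATP-dependent luciferase luminescence after 30 min at room temperature.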

Assay [17] can be described thus: qHTS assay for cell viability of the p53RE-bla HCT-116 cell line (AID 743292). Also: % is scaled to controls: 0 for no effect and ±100 for the full control effect; nearly all actives have a fitted effect of over 55% in size. As to conditions: p53RE-bla HCT-116 viability, ATP luminescence, 16 h; series mostly up to 95 µM. A digest of the protocol:
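CellSensor p53RE-bla HCT-116 cells, 4,000/well, preincubated 5 h at 37 C, then exposed to compounds in DMSO for 16 h at 37 C. Viability read as CellTiter-Glo luminescence (intracellular ATP) after 30 min at room temperature.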

The target of assay [18] is Nuclear receptor subfamily 1 group I member 2 (Rattus norvegicus) (UniProt Q9R1A7). Description: qHTS assay for small molecule activators of the rat pregnane X receptor (rPXR) signaling pathway (AID 651751; call rule not given here; also: 0% is about no effect). As to conditions: rPXR reporter cells, luciferase (One-Glo), 24 h.
Sequence of Nuclear receptor subfamily 1 group I member 2 (Rattus norvegicus) (Q9R1A7 whole entry, looked up): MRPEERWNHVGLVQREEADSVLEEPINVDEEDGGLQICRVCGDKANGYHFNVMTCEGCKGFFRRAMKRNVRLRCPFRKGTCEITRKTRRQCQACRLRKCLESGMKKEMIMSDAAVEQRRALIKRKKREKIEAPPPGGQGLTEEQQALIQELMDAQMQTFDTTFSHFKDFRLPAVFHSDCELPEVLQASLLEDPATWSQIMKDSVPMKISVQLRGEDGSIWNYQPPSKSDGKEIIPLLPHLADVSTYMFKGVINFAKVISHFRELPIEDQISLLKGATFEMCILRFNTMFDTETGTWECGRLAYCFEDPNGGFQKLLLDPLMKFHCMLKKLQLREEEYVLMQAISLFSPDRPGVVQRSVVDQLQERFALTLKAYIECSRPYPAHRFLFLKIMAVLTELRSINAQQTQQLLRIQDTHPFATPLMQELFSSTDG
A short description of assay [19]: qHTS assay for small molecule activators of the human pregnane X receptor (PXR) signaling pathway (AID 720659; call rule not given here; also: 0% is about no effect). The conditions noted are these: DPX-2 HepG2 CYP3A4-luciferase, 24 h; series mostly up to 92.3 µM.
The target in assay [20] is Peroxisome proliferator-activated receptor gamma (Homo sapiens) (UniProt P37231). The assay can be described thus: qHTS assay for small molecule agonists of peroxisome proliferator-activated receptor gamma signaling (AID 588536; active = well fitted curve in the direction sought with a large enough effect in the signal ratio, with a control signal flat, not every such curve was filed as active; the % refers to the signal ratio;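 also: 0% = DMSO basal wells and 100% = rosiglitazone at 2 µM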). As to conditions: HEK293 PPARg-UAS-bla, beta-lactamase ratio, 16 h, percent of rosiglitazone response, DMSO as zero; series mostly up to 76.7 µM. Put shortly:
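Test agents, titrated, stimulated HEK293 UAS-bla cells overnight (16 h, 37 C). Substrate CCF4 was then added for two hours at room temperature before fluorescence reading.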

Sequence of Peroxisome proliferator-activated receptor alpha (Homo sapiens) (Q07869 whole entry, looked up, the tested form may be a part): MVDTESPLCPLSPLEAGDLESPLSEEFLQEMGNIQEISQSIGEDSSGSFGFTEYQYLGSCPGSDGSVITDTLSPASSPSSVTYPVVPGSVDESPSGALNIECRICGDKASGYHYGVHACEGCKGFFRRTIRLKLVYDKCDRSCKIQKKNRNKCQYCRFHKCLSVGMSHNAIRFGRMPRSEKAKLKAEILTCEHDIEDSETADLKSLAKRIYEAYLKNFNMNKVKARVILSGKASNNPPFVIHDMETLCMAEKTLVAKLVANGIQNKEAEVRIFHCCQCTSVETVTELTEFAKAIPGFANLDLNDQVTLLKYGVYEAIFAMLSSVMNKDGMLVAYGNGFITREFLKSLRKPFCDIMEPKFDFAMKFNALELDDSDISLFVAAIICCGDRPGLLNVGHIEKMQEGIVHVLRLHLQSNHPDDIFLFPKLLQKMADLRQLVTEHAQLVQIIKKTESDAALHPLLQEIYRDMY
Sequence of Estrogen receptor (Homo sapiens) (P03372 whole entry, looked up): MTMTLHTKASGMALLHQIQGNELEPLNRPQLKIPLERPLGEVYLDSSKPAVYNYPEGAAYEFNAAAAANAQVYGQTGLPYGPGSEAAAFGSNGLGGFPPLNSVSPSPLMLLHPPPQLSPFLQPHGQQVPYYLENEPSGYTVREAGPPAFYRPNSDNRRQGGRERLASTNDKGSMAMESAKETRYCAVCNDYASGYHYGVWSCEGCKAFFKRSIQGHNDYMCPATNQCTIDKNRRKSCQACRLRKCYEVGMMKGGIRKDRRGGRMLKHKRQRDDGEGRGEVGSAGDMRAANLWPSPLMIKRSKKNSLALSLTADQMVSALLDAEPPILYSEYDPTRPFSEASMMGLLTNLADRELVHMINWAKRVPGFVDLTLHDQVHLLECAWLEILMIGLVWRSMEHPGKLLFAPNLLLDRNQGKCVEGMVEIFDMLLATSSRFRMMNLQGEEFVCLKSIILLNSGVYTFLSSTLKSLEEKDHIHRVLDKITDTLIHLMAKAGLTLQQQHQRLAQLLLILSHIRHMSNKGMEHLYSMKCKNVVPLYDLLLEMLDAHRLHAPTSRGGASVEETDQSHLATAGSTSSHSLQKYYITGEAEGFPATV
Sequence of Retinoic acid receptor RXR-alpha (Homo sapiens) (P19793 whole entry, looked up): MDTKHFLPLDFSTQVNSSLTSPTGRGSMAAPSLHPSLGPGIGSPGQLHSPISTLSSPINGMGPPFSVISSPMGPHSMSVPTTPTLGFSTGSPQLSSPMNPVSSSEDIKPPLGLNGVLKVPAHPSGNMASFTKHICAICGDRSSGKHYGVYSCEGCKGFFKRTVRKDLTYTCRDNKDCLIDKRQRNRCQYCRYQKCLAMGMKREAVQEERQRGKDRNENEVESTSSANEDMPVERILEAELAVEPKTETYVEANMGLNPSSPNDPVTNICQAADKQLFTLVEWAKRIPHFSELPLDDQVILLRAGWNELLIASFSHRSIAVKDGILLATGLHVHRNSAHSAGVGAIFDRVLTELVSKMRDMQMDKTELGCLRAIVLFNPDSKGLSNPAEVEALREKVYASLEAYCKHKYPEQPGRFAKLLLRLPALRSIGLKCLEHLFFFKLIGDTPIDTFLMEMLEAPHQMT
Sequence of Peroxisome proliferator-activated receptor gamma (Homo sapiens) (P37231 whole entry, looked up): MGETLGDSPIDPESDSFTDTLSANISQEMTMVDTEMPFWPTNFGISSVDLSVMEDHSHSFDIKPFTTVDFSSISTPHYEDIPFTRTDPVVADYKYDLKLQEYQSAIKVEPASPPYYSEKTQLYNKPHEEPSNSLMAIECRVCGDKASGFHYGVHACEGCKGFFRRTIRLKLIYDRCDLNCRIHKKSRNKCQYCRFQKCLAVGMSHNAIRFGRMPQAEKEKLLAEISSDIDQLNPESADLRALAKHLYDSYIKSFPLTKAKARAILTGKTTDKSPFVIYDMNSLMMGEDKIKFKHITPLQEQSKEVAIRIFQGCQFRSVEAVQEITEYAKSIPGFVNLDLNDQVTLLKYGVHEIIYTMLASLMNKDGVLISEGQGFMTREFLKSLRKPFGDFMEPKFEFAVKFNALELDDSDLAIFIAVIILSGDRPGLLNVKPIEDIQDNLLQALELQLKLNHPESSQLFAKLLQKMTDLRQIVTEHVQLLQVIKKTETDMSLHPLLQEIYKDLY

On to `Cn1c(=O)[nH]c(=O)n(C2CCC(O)CC2)c1=O` (stereo not given), for which the Potency entry in assay [1], in assay [2], in assay [5], in [7], in [14] and in assay [17] was “inactive” throughout. The activation in assay [3] was -2.18% (inactive); in assay [11], 2.9% (inactive); in assay [12] it was 1.88% (inactive). Moreover, the max response is 54.4% in [4]; -1.18% in assay [6]; -1.59% in [8]; -0.444% (inactive) in [9]; -2.74% (inactive) in assay [13]; 7.46% (inactive) in assay [15]. Also, the max response is -0.781% (inactive) in assay [16] and -2.03% (inactive) in [18]. The activity change % (negative = inhibition) in [10] is 3.03% (inactive). The outcome in assay [19] was inactive.
Consider `CNc1nc(=O)n(C2CCCCC2)c(=O)n1C`, for which the Potency entry in assay [1], in assay [2], in assay [5], in assay [7], in assay [14] and in [17] was “inactive” each time. Further, the activation in assay [3] was -5.96% (inactive); in assay [11], 0.353% (inactive); in assay [12] it was 2.39% (inactive). For the same compound, the max response is 8.32% in [4]; -10.1% in [6]; -10.4% in assay [8]; -0.955% (inactive) in [13]; 3.71% (inactive) in assay [15]; -6.85% (inactive) in [16]. Further, in [18], the max response was -0.0446% (inactive). In addition, in assay [19], the outcome was inactive.
Regarding `CCCCCCCOC(=O)c1ccccc1C(=O)OCCCCCCC`, the Potency result in [1], in assay [2], in [5], in assay [7], in [14] and in assay [17] was “inactive” each time. In addition, the activation in assay [3] was -3.48% (inactive); in [11] it was -3.71% (inactive); in assay [12], -0.336% (inactive). The max response in assay [4] was -7.26%; in assay [6], -2.68%; in [8], -8.81%; in assay [9], 5.05% (inactive); in assay [13] it was 0.0123% (inactive); in assay [15], 6.19% (inactive). In addition, the max response is -8.86% (inactive) in [16] and -1.98% (inactive) in [18]. The result in assay [20] and in [19] was inactive.
For the compound `CCCCCCCCCC(C)=O`, the Potency result in [1], in assay [2], in assay [5], in assay [7], in [14] and in [17] was “inactive” throughout. The values for the activation in assay [3], in assay [11] and in assay [12] were -12.1% (inactive), -2.23% (inactive) and 0.0383% (inactive), respectively. Besides, the max response in assay [4] was 26.8%; in [6], -16.2%; in [8] it was -6.07%; in assay [9] it was -4.81% (inactive); in [13], 0.198% (inactive); in [15], -10.8% (inactive). The max response was -5.17% (inactive) in assay [16] and -2.12% (inactive) in assay [18]. Besides, the outcome in assay [20] and in assay [19] was inactive. In addition, the activity change % (negative = inhibition) in [10] is -10.7% (inactive).

Source of the values: PubChem BioAssay (NCATS).
